Measured values reported in PubChem BioAssay (NCI).
“And” between values parts separate entries of the source, which are not always exact repeats. Identical values can stand only once. Compounds without any hit were thinned out: in the full panel of roughly 83,000, 20% have a hit.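 Single-concentration screen, 48 h exposure, 96-well plates. Endpoint: percent growth. Below 10 = active.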 The source made the active and inactive calls.

The compounds below were run on MDA-MB-468 breast (assay: NCI-60 one-dose screen, 48 h (100 = growth as untreated, 0 = no growth, -100 = all killed)). Conditions: 10 µM unless noted.

| Structure (SMILES) | growth |
| --- | --- |
| COc1ccc(S(=O)(=O)NCCCNc2nccc(-c3c(-c4ccc(F)cc4)nc4sccn34)n2)cc1 | 61.2% (inactive) |
| CCCCCCCCCC(=O)NC(C)(C)C(=O)N1CCC[C@H]1C(=O)N[C@@H](CC(C)C)C(=O)N[C@@](C)(CC)C(=O)N[C@@H](CCC(N)=O)C(=O)N[C@H](CCC(N)=O)C(=O)NC(C)(C)C(=O)NC(C)(C)C(=O)N[C@@H](CCC(N)=O)C(=O)N[C@H](CC(C)C)C(=O)N[C@H](CO)CC(C)C | -94.3% (active) and -88.5% (active) |
| Cc1ccc2c(C3C(C#N)=C(N)Oc4cc5ccccc5cc43)cc(=O)oc2c1 (stereo not given) | 30.3% (inactive) |
| COc1ccc(/C=C/C(=O)c2ccc(NC(=O)CSc3nc4c([nH]3)c(=O)n(C)c(=O)n4C)cc2)cc1OC | 51.8% (inactive) |
| O=C1NCC(Nc2ccc(Br)cc2Cl)C(=O)N1 (stereo not given) | 124% (inactive) |
| Cc1ccc(C(=O)NN2C(=O)CSC2c2ccc(Cl)cc2)cn1 (stereo not given) | 110% (inactive) |
| Cc1ccc(N2C(=O)CCC2=O)cc1 | 103% (inactive) |
| C/C=C(/C(=O)NC(N)=O)C(C)C | 117% (inactive) |
| NC1CC2(CCN(c3cnc(C(=O)Nc4cc(F)cc5cccnc45)cn3)CC2)C1 | 50.6% (inactive) |
| CCOc1cccc(C2CC(=O)Nc3cc4c(cc32)OCO4)c1 (stereo not given) | 34.2% (inactive) |
| O=C(CNC(=O)c1cccc2ccccc12)Nc1ccccc1Oc1cccc(O)c1 | -3.16% [5 µM] (active) |
| Nc1n[nH]c2ccc([C@@H]3Nc4cc5c(cc4[C@H]4C6CCC(C6)[C@@H]34)C(=O)NC5)cc12 (stereo not given in full) | -9.96% (active) |
| CN(C)CCOc1ccc(/C(=C(/CCCl)c2ccccc2)c2ccccc2)cc1 | -57.1% (active) |
| CC(=O)N[C@@H](CCC(N)=O)C(=O)O | 108% (inactive) |
| CC(C)CCOc1ccc(-c2n[nH]c(C(F)(F)F)c2-c2cncc(C#N)c2)c(O)c1 | -26.4% (active) |
| Nc1c(C(=O)Nc2ccc(Cl)cc2)sc2nc(-c3cnccn3)cc(-c3cccs3)c12 | 82% (inactive) |
| CC(C)(Sc1cc(C(C)(C)C)c(O)c(C(C)(C)C)c1)Sc1cc(C(C)(C)C)c(OC(=O)CCCC(=O)O)c(C(C)(C)C)c1 | 43.5% (inactive) |
| Cc1ccc(Cc2cnc(NC(=O)c3cc(C)oc3C)s2)cc1 | 31.5% (inactive) |
| COc1ccc(C(=O)n2nc(CC(=O)NCc3ccccc3)nc2N)cc1 | 105% (inactive) |
| O=C(Nc1nc2ccccc2[nH]1)C(=O)Nc1nc2ccccc2[nH]1 | 103% (inactive) |

| Structure (SMILES) | growth |
| --- | --- |
| COc1cc(Nc2cc(C)nc(N3CCN(c4ccnc5cc(Cl)ccc45)CC3)n2)cc(OC)c1 | 11.2% (inactive) |
| COc1cc(OC)c2cc(C(=O)c3ccc(C#N)cc3)c(=O)oc2c1 | 94.1% (inactive) |
| Cn1cc(-c2csc(-c3c[nH]c4ccc(F)cc34)n2)c2ccnc(Cl)c21 | 15% (inactive) |
| Cc1ccc(S(=O)(=O)C2=C3C(=C(c4ccccc4)c4ccccc43)CN(S(=O)(=O)c3ccc(C)cc3)C2)cc1 | 51% (inactive) |
| C=CCn1c(SCC(=O)Nc2ccc(/C(C)=N/O)cc2)nnc1-c1cc(-c2ccc(S(N)(=O)=O)cc2)nc2ccccc12 | 57% (inactive) |
| CC(=O)Oc1cc(C)c(OC(C)=O)c(C)c1C | 47.1% (inactive) |
| CSC(SC)=C(C#N)c1nc2ccccc2s1 | 43.8% (inactive) |
| c1ccc2c(Nc3cccc4ccccc34)cccc2c1 | 61.8% (inactive) |
| Cn1cccc1/C=C1/SC(=S)N(CCc2ccc(O)cc2)C1=O | 10.3% (inactive) |
| CC(=O)OC[C@H]1OC(Sc2sc(C(=O)c3ccc(Cl)cc3)c(N)c2-c2nc3ccccc3s2)[C@H](OC(C)=O)[C@@H](OC(C)=O)[C@@H]1OC(C)=O (stereo not given in full) | 112% (inactive) |
| O=S(=O)(NCCCNc1cc(-c2cn(-c3ccccc3)nc2-c2cccc(O)c2)ccn1)c1cccc(F)c1 | 7.62% (active) |
| O=C(/C=C/C=C/c1ccc2c(c1)OCO2)N/N=C\c1ccc(O)cc1O | -2.83% (active) |
| CC(=O)OC(C)c1cccc(C#N)c1 (stereo not given) | 105% (inactive) |
| CCCCCCCCN=C(NCCCCCCCC)SCc1cccc2ccccc12 | -93.9% (active) |
| COc1cc(C2CC(c3ccc(Cl)cc3)=NN2C=O)ccc1Oc1ccnc2cc(Cl)ccc12 (stereo not given) | 39.7% (inactive) |
| CCOc1cccc(/C=N/NC(=O)c2cccc(Nc3ccnc(C(F)(F)F)c3)c2)c1O | 31.4% (inactive) |
| O=C(CCCCCCN1CC(=O)N2[C@H](c3cc(Br)cs3)c3[nH]c4ccccc4c3C[C@H]2C1=O)NO | 44.7% (inactive) |
| O=c1c2cc(F)ccc2sc2c(NCCN3CCCCC3)nc3ccccc3c12 | 6.41% (active) |
| CCC(=O)Oc1cc(/C=C/C(=O)O[C@H]2C[C@H]3CN4CCc5c([nH]c6cc(OC)ccc56)[C@@H]4C[C@@H]3[C@@H](C(=O)OC)[C@@H]2OC)ccc1OC | 71.3% (inactive) |
| C/C(=N\NC(=O)CSc1nc2ccccc2c(=O)n1Cc1ccc(S(N)(=O)=O)cc1)c1ccc(F)cc1 | 114% (inactive) |
